# Sampled rows, rich in hits. Any-hit rate of the full collection: about 7.3%.
# FLuc counter: firefly luciferase modulation, counter-screen for miR-21 project | P08659 | purified FLuc, Km substrates, luminescence inhibition | Potency, µM (top dose mostly 57.5 µM), most hits filed as inhibitors | actives 6.9% (n = 360,000); also: nearly all actives have a fitted effect of over 55% in size
# Target sequence (P08659 whole entry, looked up): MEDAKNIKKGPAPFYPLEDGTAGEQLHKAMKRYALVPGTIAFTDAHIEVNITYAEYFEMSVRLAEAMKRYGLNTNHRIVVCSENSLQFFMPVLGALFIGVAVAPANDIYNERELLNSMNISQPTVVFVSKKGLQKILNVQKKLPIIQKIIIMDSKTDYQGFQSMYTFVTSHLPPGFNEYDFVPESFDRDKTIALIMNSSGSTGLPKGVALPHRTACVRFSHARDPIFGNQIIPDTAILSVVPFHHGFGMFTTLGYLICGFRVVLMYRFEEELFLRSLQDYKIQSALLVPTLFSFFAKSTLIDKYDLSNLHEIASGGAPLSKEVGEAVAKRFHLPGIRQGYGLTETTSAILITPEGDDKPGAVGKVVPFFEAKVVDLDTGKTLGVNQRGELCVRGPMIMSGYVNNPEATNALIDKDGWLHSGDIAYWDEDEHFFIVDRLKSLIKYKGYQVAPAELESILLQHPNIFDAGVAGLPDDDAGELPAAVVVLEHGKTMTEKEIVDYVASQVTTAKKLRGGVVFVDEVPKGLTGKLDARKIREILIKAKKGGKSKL
#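 Purified P. pyralis luciferase (10nM final) with 10uM D-luciferin and 10uM ATP (Km levels) in 50mM Tris acetate pH 7.5, 10mM Mg acetate, 0.01% Tween-20, 0.05% BSA; qHTS 6-point titration, ~60 µM downward; luminescence read.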
# NPC1 prom act: activators of NPC1 promoter | AID 485313 | Potency, µM (doses to about 9.22 µM), usual class: activators | Huh7 NPC1 promoter luciferase reporter, 24 h | actives 2.4% (n = 320,000); also: nearly all actives have a fitted effect of over 60% in size
#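 Cells: Huh7 expressing luciferase under the NPC1 promoter, 1500/well. Seeded 2 h, compound added, incubated 24 h at 37 °C. Luciferase reagent, 10 min ambient, then luminescence.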
# p53 reactivator: mutant p53 re-activation in reporter cells; H1299 p53-A138V BP100-luciferase reporter, luminescence, 24 h; Potency, µM (highest dose often 92.2 µM), most hits filed as activators; actives 0.063% (n = 320,000); AID 504706; also: nearly all actives have a fitted effect of over 45% in size
#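 p53-null H1299 cells stably carrying temperature-sensitive p53-A138V and a BP100-luciferase reporter were pinned with compounds (4-point, 1:5 series) and held 24 hrs at 37 deg C. Luminescence was read 10 min after detection reagent.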
# ELG1 genotoxic: induces genotoxicity in HEK293T cells with luciferase-tagged ELG1; Potency, µM (series often up to 46 µM), actives largely listed as activators; HEK293T ELG1-luciferase reporter, luminescence, 16 h; actives 1.3% (n = 330,000); also: nearly all actives have a fitted effect of over 60% in size
#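 Genotoxic stress is detected as increased luminescence from luciferase-tagged ELG1 in HEK293T cells, measured with ONE-Glo after a 16 hr treatment at 37 °C.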
# Rab9 prom act: Rab9 promoter activation; Huh7 Rab9 promoter-luciferase reporter, luminescence, 24 h; Potency, µM (titrated, usually from 9.22 µM), most hits filed as activators; actives 2.8% (n = 320,000); AID 485297; also: nearly all actives have a fitted effect of over 60% in size
#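 Luciferase signal after 10 min detection reagent at ambient indicates Rab9 promoter upregulation; stably transfected Huh7 cells were treated 24 h with compound in DMSO at 37 °C, 5% CO2.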
# SMN2 splice enh: enhancers of SMN2 splice variant expression. HEK293 SMN2-luciferase splicing reporter, luminescence, 30-36 h. Potency, µM (series often up to 46.1 µM), most hits filed as activators. actives 2.8% (n = 210,000); also: nearly all actives have a fitted effect of over 55% in size
#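 qHTS luciferase splicing reporter: luminescence rises when SMN2 exon 7 is included in transfected HEK293 cells. Compound exposure lasted 30-36 h at 37C, with 4.5 mM final sodium butyrate as control, followed by a ONE-Glo read.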
# Hits are given with their value; n = inactive; u = inconclusive; x = not tested or not shown; [ ] = dose if it differs, or a comment. Calls follow the shape of the dose curve; as a rule, active = well fitted curve in the direction sought with a large enough effect; inconclusive = small, poorly fitted or top-dose-only effect, or another doubt; inactive = no such curve, though single readings can be large; an effect the other way counts as inactive or inconclusive.
SMILES,FLuc counter,NPC1 prom act,p53 reactivator,ELG1 genotoxic,Rab9 prom act,SMN2 splice enh
COc1cccc(OC)c1C(=O)Nc1nc2cc3c(cc2s1)OCO3,n,n,n,n,n,x
COc1ccc(-n2ncc3c(NC4CCCC4)ncnc32)cc1,1.3µM,x,x,x,x,x
CCOC(=O)C(Cc1c[nH]c2ccccc12)NC(=O)c1ccco1 (stereo unspecified),21.3µM,n,n,n,n,n
CO,x,x,x,x,x,n
CC(C)(C)c1ccc(OCc2ccc(C(=O)NCc3cccnc3)o2)cc1,17µM,2.8µM,n,u,1.3µM,u
COC(=O)c1nn(-c2ccccc2)nc1-c1nn(-c2ccccc2)nc1C(=O)OC,2.4µM,n,n,u,n,n
Cc1ccc(NCc2nc3ccccc3n2C)c(C)c1,0.34µM,0.63µM,n,1µM,0.71µM,x
COc1ccc(NC(=O)/C(C#N)=C/c2ccc(C)o2)cc1,2.7µM,x,x,x,x,13µM
COC(=O)C1(C)C=C(Nc2ccc(OC)cc2)C(=O)N1c1ccc(OC)cc1 (stereo unspecified),x,x,x,x,x,n
CC1CN(C(=O)Nc2ccc(C(=O)NCCc3ccccc3)cc2)c2ccccc2S1 (stereo unspecified),n,x,x,x,x,14µM
COc1ccccc1N=Nc1c(O)[nH]c2ccc(Br)cc12,n,n,n,n,n,x
Cc1csc(NC(=O)c2ccc(C)c([N+](=O)[O-])c2)n1,1.07µM,2µM,x,u,1.12µM,3.55µM
CC1=C/C(=N/O)C([C@H]2C=C(C)CC(C)(C)[C@@H]2O)C(C)(C)C1 (stereo partly specified),x,x,x,x,x,n[9.22 µM]
Cc1ccc(SCc2nc(-c3ccccc3)no2)cc1,n[2.3 µM],n,u,n,n,n
COc1ccc(-c2csc(N)n2)cc1,15µM,u,u,u,u,14µM
CCCc1cc(=O)n2[nH]c(NC(=O)c3ccco3)nc2n1,n,n,n,n,n,x
O=C(Nc1ccccc1NC(=O)c1c(F)cccc1F)c1c(F)cccc1F,n,n,n,n,n,x
Cc1cc(/C=C2\SC(=S)NC2=O)c(C)n1-c1ccc(O)cc1,0.85µM,1.8µM,u,u,1.8µM,x
COC(=O)CSc1nnc(-c2ccc(OC)c(OC)c2)o1,n,n,n,n,n,n
Nc1ccc(C(=O)N/N=C/c2cn(Cc3ccc(F)cc3)c3ccccc23)cc1,u,n,n,n,n,x
COCCNC(=O)c1ccccc1NC(=O)Nc1ccccc1,27µM,n,n,n,n,n
COC(=O)c1ccc(NC(=O)C(=O)c2cccn2C)cc1,1.9µM,0.398µM,n,u,0.355µM,0.891µM
COC(=O)c1ccc(CSc2ncnc3c2nnn3-c2ccc(OC)cc2)o1,21µM,n,n,n,n,n
COc1ccc(-c2cn3nc(SCC(=O)Nc4ccccc4F)ccc3n2)cc1,1.07µM,x,x,x,x,x
O=C(c1cc(-c2ccccc2)on1)N1CCN(Cc2ccc3c(c2)OCO3)CC1,n,n,n,n,n,n
SMILES,FLuc counter,NPC1 prom act,p53 reactivator,ELG1 genotoxic,Rab9 prom act,SMN2 splice enh
COc1cc(OC)c2cc(C(=O)N/N=C/c3ccccc3O)[nH]c2c1,n,n,n,u,n,x
Cc1ccc(-c2cc(C(=O)N/N=C/c3ccoc3)c3ccccc3n2)cc1,4.78µM,n,n,n,n,x
C/C=C\C(=O)Nc1cccc(C2=NOC3(C2)C[C@@H](C(N)=O)N(C(=O)c2ccccc2)C3)c1 (stereo partly specified),n,n,n,n,n,x
CCC(=O)c1ccc(OCC(=O)OCC(=O)c2cc(C)n(CC3CCCO3)c2C)cc1 (stereo unspecified),n,n,n,n,n,x
O=C(NCCc1csc(-c2cccnc2)n1)c1cccc(C(F)(F)F)c1,n,x,x,x,x,x
CC(C)(C)n1ncc2c(=O)n(CC(=O)NCc3ccccc3Cl)cnc21,3µM,0.4µM,n,u,0.4µM,11µM
CCOc1ccc(OCc2ccc(C(=O)N3N=C(C(F)F)CC3(O)C(F)F)o2)cc1 (stereo unspecified),n,n,n,n,4µM,u
Cc1nc(NCc2ccccc2)sc1C(=O)Nc1ccccc1,n,u,n,u,u,u
Cc1cccc(N2CCN(C(=O)Cn3c(C)c4cnn(-c5ccccc5)c(=O)c4c3C)CC2)c1C,n,x,x,x,x,n
CCCCc1nc2c(c3c1C[C@H](C)OC3)CN(C(=O)c1ccco1)CC2,x,x,x,x,x,n[9.22 µM]
